What all share (assay): NCI-60 one-dose screen, 48 h (100 = growth as untreated, 0 = no growth, -100 = all killed)
One assay has as its system NCI-H460 lung. Conditions: 10 µM unless noted.
The next assay concerns HOP-92 NSCLC. To be noted: 10 µM unless noted.
The next assay deals with MALME-3M melanoma. To be noted: 10 µM unless noted.
Another assay deals with MDA-MB-231 breast. To be noted: 10 µM unless noted.
A further assay has as its system RXF 393 renal. Conditions: 10 µM unless noted.
Another assay concerns UACC-257 melanoma. Conditions: 10 µM unless noted.
The next assay has as its system HT29 colon. Conditions: 10 µM unless noted.
For the next assay, the system named is PC-3 prostate. Conditions: 10 µM unless noted.
The next assay concerns SK-MEL-5 melanoma. To be noted: 10 µM unless noted.
A further assay concerns SK-MEL-28 melanoma. To be noted: 10 µM unless noted.
The test system of a further assay is UO-31 renal. Conditions: 10 µM unless noted.
For the next assay, the system named is CCRF-CEM leukemia. Conditions: 10 µM unless noted.
The subject of a further assay is SR leukemia. Conditions: 10 µM.
For another assay, the system named is OVCAR-4 ovarian. Conditions: 10 µM unless noted.
For a further assay, the system named is IGROV1 ovarian. To be noted: 10 µM.
The test system of the next assay is HS 578T breast. To be noted: 10 µM unless noted.
The next assay concerns BT-549 breast. To be noted: 10 µM.
For the next assay, the system named is SW-620 colon. To be noted: 10 µM unless noted.
A further assay relates to HCC-2998 colon. Conditions: 10 µM unless noted.
The test system of the next assay is KM12 colon. Conditions: 10 µM unless noted.

About 83,000 compounds went through this panel and 20% of them were active in at least one assay; those are over-represented in the sample as a whole.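 Assay: single dose, 48 h. Readout: percent growth (0 = no net growth; negative = cell death). Active: <10.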 The source made the active and inactive calls.

The source of these data is PubChem BioAssay (NCI).

For `COc1ccc(CN2CCN(Cc3ccccc3)CC2)c(O)c1`, the growth is 97% (inactive) in the assay with NCI-H460 lung; 87.9% (inactive) in the assay on HOP-92 NSCLC; 98.4% (inactive) with MALME-3M melanoma; 104% (inactive) in the assay on MDA-MB-231 breast; 105% (inactive) in the assay on RXF 393 renal; 105% (inactive) in the assay on UACC-257 melanoma. Moreover, the growth with HT29 colon is 87.7% (inactive); in the assay on PC-3 prostate it was 86.2% (inactive); in the assay with SK-MEL-5 melanoma, 87.9% (inactive); in the assay on SK-MEL-28 melanoma, 115% (inactive); with UO-31 renal it was 68.7% (inactive); in the assay on CCRF-CEM leukemia, 87.1% (inactive). Also, the growth is 73.5% (inactive) in the assay on SR leukemia; 99.8% (inactive) in the assay with OVCAR-4 ovarian; 91.3% (inactive) in the assay with IGROV1 ovarian; 102% (inactive) in the assay with HS 578T breast; 92% (inactive) in the assay on BT-549 breast; 98.5% (inactive) in the assay with SW-620 colon. Besides, the growth is 89.4% (inactive) with HCC-2998 colon and 100% (inactive) with KM12 colon.

Turning to `C/C(=N/OC(=O)N(C)C)c1cc(Cl)ccc1Cl`, the growth was 105% (inactive) in the assay on NCI-H460 lung; 107% (inactive) in the assay with HOP-92 NSCLC; 95.9% (inactive) in the assay on MALME-3M melanoma; 111% (inactive) in the assay on MDA-MB-231 breast; 102% (inactive) in the assay with RXF 393 renal; 103% (inactive) in the assay with UACC-257 melanoma. The growth in the assay on HT29 colon is 100% (inactive); in the assay on PC-3 prostate it was 106% (inactive); in the assay with SK-MEL-5 melanoma, 100% (inactive); with SK-MEL-28 melanoma it was 113% (inactive); in the assay on UO-31 renal, 77.4% (inactive); in the assay on CCRF-CEM leukemia, 91.7% (inactive). The growth in the assay on SR leukemia was 90.7% (inactive); in the assay on OVCAR-4 ovarian, 107% (inactive); with IGROV1 ovarian, 104% (inactive); in the assay with HS 578T breast, 105% (inactive); in the assay on BT-549 breast, 98.5% (inactive); in the assay with SW-620 colon it was 101% (inactive). Further, the values for the growth in the assay with HCC-2998 colon and in the assay with KM12 colon were 102% (inactive) and 106% (inactive), respectively.

In the case of `COc1ccc(NP2(=O)OCC(C)(N)CO2)cc1` (stereo unspecified), the growth is 108% (inactive) in the assay on NCI-H460 lung; 94.8% (inactive) with HOP-92 NSCLC; 97.3% (inactive) with MALME-3M melanoma; 106% (inactive) with MDA-MB-231 breast; 104% (inactive) in the assay with RXF 393 renal; 97.6% (inactive) in the assay with UACC-257 melanoma. Also, the growth was 98.7% (inactive) in the assay on HT29 colon; 84.5% (inactive) with PC-3 prostate; 96.3% (inactive) with SK-MEL-5 melanoma; 114% (inactive) with SK-MEL-28 melanoma; 75.6% (inactive) in the assay with UO-31 renal; 88.9% (inactive) with CCRF-CEM leukemia. Also, the growth in the assay on SR leukemia was 88.7% (inactive); in the assay on OVCAR-4 ovarian it was 110% (inactive); in the assay on IGROV1 ovarian it was 102% (inactive); in the assay with HS 578T breast, 109% (inactive); with BT-549 breast, 77% (inactive); in the assay with SW-620 colon, 105% (inactive). Moreover, the growth in the assay with HCC-2998 colon is 109% (inactive); with KM12 colon, 91.8% (inactive).

Turning to `CCC(C)(C)O`, the growth was 104% (inactive) with NCI-H460 lung; 95.3% (inactive) in the assay on HOP-92 NSCLC; 110% (inactive) with MALME-3M melanoma; 97.4% (inactive) in the assay on MDA-MB-231 breast; 111% (inactive) in the assay with RXF 393 renal; 119% (inactive) with UACC-257 melanoma. Further, the growth is 109% (inactive) in the assay with HT29 colon; 100% (inactive) in the assay on PC-3 prostate; 101% (inactive) in the assay on SK-MEL-5 melanoma; 108% (inactive) in the assay with SK-MEL-28 melanoma; 93.8% (inactive) in the assay on UO-31 renal; 6.63% (active) in the assay with CCRF-CEM leukemia. Further, the growth with SR leukemia was 101% (inactive); with OVCAR-4 ovarian it was 111% (inactive); in the assay on IGROV1 ovarian, 117% (inactive); in the assay with HS 578T breast, 105% (inactive); in the assay on BT-549 breast it was 110% (inactive); in the assay on SW-620 colon, 99.9% (inactive). Moreover, the figures for the growth with HCC-2998 colon and in the assay on KM12 colon were 112% (inactive) and 105% (inactive), respectively.

Consider `CC(C)OC(=S)[S-].[Au+].c1ccc([PH+](c2ccccc2)c2ccccc2)cc1`, for which the growth was 79.5% (inactive) in the assay with NCI-H460 lung; -23% (active) in the assay on HOP-92 NSCLC; 5.97% (active) in the assay with MALME-3M melanoma; -14.3% (active) with MDA-MB-231 breast; -77.1% (active) in the assay with RXF 393 renal; 28.1% (inactive) in the assay with UACC-257 melanoma. In addition, the growth is 55.7% (inactive) in the assay with HT29 colon; 42.9% (inactive) with PC-3 prostate; 30.2% (inactive) in the assay on SK-MEL-5 melanoma; 16.5% (inactive) in the assay with SK-MEL-28 melanoma; 21.9% (inactive) in the assay with UO-31 renal; 10.9% (inactive) in the assay on CCRF-CEM leukemia. Besides, the growth in the assay with SR leukemia was 3.82% (active); with OVCAR-4 ovarian, 38.9% (inactive); in the assay with IGROV1 ovarian it was 2.28% (active); in the assay with HS 578T breast, 15.6% (inactive); in the assay with BT-549 breast, -3.75% (active); in the assay on SW-620 colon it was -59.2% (active). Also, the growth in the assay on HCC-2998 colon was 50.8% (inactive); in the assay on KM12 colon it was 69.4% (inactive).

Turning to `COc1c(O)c2c3c(c1OC)-c1ccccc1CC3N(C)CC2` (stereo unspecified), the growth was 110% (inactive) in the assay with NCI-H460 lung; 110% (inactive) with HOP-92 NSCLC; 105% (inactive) with MALME-3M melanoma; 96.3% (inactive) in the assay on MDA-MB-231 breast; 133% (inactive) with RXF 393 renal; 103% (inactive) in the assay with UACC-257 melanoma. Besides, the growth is 110% (inactive) in the assay with HT29 colon; 100% (inactive) with PC-3 prostate; 108% (inactive) in the assay with SK-MEL-5 melanoma; 117% (inactive) in the assay on SK-MEL-28 melanoma; 89.9% (inactive) in the assay with UO-31 renal; 98.7% (inactive) in the assay with CCRF-CEM leukemia. The growth in the assay with SR leukemia is 75.1% (inactive); in the assay on OVCAR-4 ovarian it was 120% (inactive); with IGROV1 ovarian, 96.8% (inactive); in the assay on HS 578T breast, 110% (inactive); in the assay on SW-620 colon it was 117% (inactive); in the assay with HCC-2998 colon, 111% (inactive). Further, the growth in the assay with KM12 colon is 100% (inactive).

In the case of `COc1cc(NCCCCCN=C(N)N)c2ncccc2c1`, the growth in the assay with NCI-H460 lung is 65.9% (inactive); in the assay with HOP-92 NSCLC it was 66.7% (inactive); in the assay on MALME-3M melanoma it was 19.6% (inactive); with MDA-MB-231 breast, 50.8% (inactive); in the assay on UACC-257 melanoma it was 79.7% (inactive); in the assay with HT29 colon, 62.9% (inactive). Further, the growth in the assay with PC-3 prostate is 23.4% (inactive); with SK-MEL-28 melanoma, 89.7% (inactive); with UO-31 renal it was 83.9% (inactive); in the assay with CCRF-CEM leukemia, 39.8% (inactive); in the assay on SR leukemia, 33.5% (inactive); in the assay on OVCAR-4 ovarian it was -12.1% (active). In addition, the growth is 23.6% (inactive) in the assay with IGROV1 ovarian; 38.7% (inactive) in the assay with BT-549 breast; 58.9% (inactive) in the assay on SW-620 colon; 55.9% (inactive) in the assay with HCC-2998 colon; 32.6% (inactive) in the assay on KM12 colon.

As for `O=C(N/N=C/c1ccc([N+](=O)[O-])o1)c1cc([N+](=O)[O-])cc([N+](=O)[O-])c1O`, the growth was 105% (inactive) with NCI-H460 lung; 117% (inactive) in the assay on HOP-92 NSCLC; 122% (inactive) in the assay on MALME-3M melanoma; 93.5% (inactive) with MDA-MB-231 breast; 102% (inactive) in the assay on RXF 393 renal; 99.2% (inactive) in the assay with UACC-257 melanoma. For the same compound, the growth with HT29 colon was 97.4% (inactive); in the assay with PC-3 prostate, 85.9% (inactive); in the assay on SK-MEL-5 melanoma, 95% (inactive); in the assay with SK-MEL-28 melanoma, 113% (inactive); with UO-31 renal, 80% (inactive); in the assay on CCRF-CEM leukemia it was 98.3% (inactive). Moreover, the growth is 70.7% (inactive) in the assay with SR leukemia; 106% (inactive) with OVCAR-4 ovarian; 97% (inactive) in the assay on IGROV1 ovarian; 104% (inactive) in the assay on HS 578T breast; 103% (inactive) with BT-549 breast; 102% (inactive) with SW-620 colon. Moreover, the growth with HCC-2998 colon was 102% (inactive); with KM12 colon, 99.7% (inactive).
